This is one part of a sample in which hits are shown more often than they occur.
TTR transcr act: increases transthyretin transcription; SH-SY5Y TTR promoter Gaussia luciferase, luminescence; 100% = recombinant luciferase protein wells; activation, % at 16.7 µM; 1.3% of 92,000 active; AID 1117267;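 active = activation above the mean of all tested compounds plus 3 SD, cut at about 9.5% in these data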;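 also: cells exposed to compounds for one day before reading; 0% = median of all test compound wells on the plate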
TTR inh HuH7: decreases TTR transcription in HuH7 cells in activator counter-screen; HuH7 TTR promoter-Gaussia luciferase reporter, luminescence; 4% of 1,100 active; inhibition, % at 16.7 µM; shares compounds with TTR transcr act;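 active = average inhibition above the solvent-only control wells' mean plus 3 SD, cut at about 15% in these data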;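 also: 0% = cells with DMSO only and 100% = cells with inhibitor control FD; inhibitors lower well luminescence so higher value means more inhibition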
TTR act confirm: human TTR transcription activation, confirmation; SHSY5Y TTR promoter Gaussia luciferase, luminescence; 100% = purified Lucia enzyme wells, no cells; shares compounds with TTR transcr act; 1,100 tested, under 10 active; activation, % at 16.7 µM;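 active = mean activation above a set limit taken from the earlier primary screen, cut at about 11% in these data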;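 also: 0% = DMSO-treated cells and 100% = recombinant Lucia luciferase without cells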
Active calls of the source: *.

SMILES	TTR transcr act	others
Cc1csc(NC(=O)c2ccccc2)n1	-1
O=C1CN(C(=O)NCC(=O)N[C@@H](C(=O)O)c2ccccc2)c2ccccc2N1	1
CCc1nnc(NC(=O)c2cccc(S(=O)(=O)N3CCc4ccccc43)c2)s1	15*	TTR inh HuH7=13;TTR act confirm=-1
Cc1cc(C)n(CCCC(=O)O)n1	-2
O=C(CN1C(=O)N/C(=C\c2ccccc2OCc2ccc(C(=O)O)cc2)C1=O)Nc1ccc(F)cc1	-2
O=C(OCC#CCSc1nnc(-c2ccccc2F)o1)c1ccc(F)cc1	-1
O=S1(=O)c2c(cccc2N2CC[C@@H](O)C2)OCCCN1C1CC1	0
Cc1ccc(C(C)C)c(OCC(=O)OCC(=O)c2c(N)n(C)c(=O)n(C)c2=O)c1	-1
Clc1cccc(Cl)c1C1Nc2cccc3cccc(c23)N1	-1
CC(=O)c1ccc(OCCCC(=O)N2CCN(S(=O)(=O)c3cccs3)CC2)cc1	-1
N#Cc1ccc(NC(=O)NN2CCCCCC2)cc1	5
CCn1cnc2cc(NCc3cccc(OC)c3O)ccc21	1
CCCC[C@H]1C2CC(OC(=O)Nc3ccc(C#N)cc3)C(C2)[C@H]2CCCCN21 (some centres undefined)	4
CCN(C(=O)CSc1nnc(C)n1Cc1ccccc1)C1CCS(=O)(=O)C1 (centres undefined)	10*	TTR inh HuH7=-5;TTR act confirm=1
O=C(Nc1ccc2c(c1)OCO2)c1ccc(Br)o1	-2
Cc1cccc(N2CCN(S(=O)(=O)c3ccc4c(c3)CC(=O)N4C)CC2)c1C	14*	TTR inh HuH7=-11;TTR act confirm=-1
O=S1(=O)CCOC[C@H](c2ccccc2)N1Cc1cccc(F)c1	13*	TTR inh HuH7=0;TTR act confirm=0
CCNc1nc(N)c([N+](=O)[O-])c(Nc2cccc(Cl)c2)n1	2
C[C@H]1CN([C@@H](C)CO)C(=O)CCCn2nncc2CO[C@H]1CN(C)C(=O)c1cc(-c2ccccc2)on1	14*	TTR inh HuH7=-7;TTR act confirm=-1
CCCCn1c(SCC(=O)N2CCc3ccccc32)nnc1-c1ccncc1	17*	TTR inh HuH7=-10;TTR act confirm=-1
Cc1cc(C)c(C#N)c(SCC(=O)N2CCN(Cc3ccccc3)CC2)n1	-3
CCCCN1CCS(=O)(=O)N(Cc2cn(Cc3ccc(C)cc3)nn2)C(C(=O)OC)C1 (centres undefined)	-1
C[C@@H]1CCCN1c1cccc2c1S(=O)(=O)N1CC[C@H](C1)O2	-1
Cc1nc2ccccc2n1S(=O)(=O)c1ccc(Br)cc1	7
CCOc1cc(/C=C(\C#N)C(=O)NCC2CCCO2)ccc1O (centres undefined)	6
SMILES	TTR transcr act	others
Cc1cc(C)n(C(=O)CNc2cccc(Cl)c2C)n1	11*	TTR inh HuH7=-14;TTR act confirm=-1
CCc1ccn2cc(-c3cc(-c4ccccc4)no3)nc2c1	-5
O=C(NCc1ccc(OC(F)(F)F)cc1)c1cc(-c2ccccc2)nn1CC1CC(c2cccnc2)=NO1 (centres undefined)	0
CN(C)c1ccc(NC(=O)Cn2ncn3c(cc4ccccc43)c2=O)cc1	-1
COc1cc(OC)cc(C(C)c2ccc(C)cc2)c1 (centres undefined)	1
COc1ccc(CNc2ncc(-c3ccccc3)n2C)c(OC)c1OC	11*	TTR inh HuH7=5;TTR act confirm=-1
Clc1ccc(-c2nc(-c3ccncc3)no2)c(Cl)c1	3
CCCn1c(N)c(N(CCOC)C(=O)c2cccc(F)c2)c(=O)[nH]c1=O	-1
Cc1cc(C)cc(OCC(=O)NNC(=O)c2ccoc2C)c1	1
Cn1nnnc1SCC(=O)N1CCCc2ccccc21	2
COc1ccc(Cl)cc1CN1CCOCC1	0
c1ccc(-c2nnc(-c3ccccn3)nn2)nc1	10*	TTR inh HuH7=-2;TTR act confirm=0
CCCC/C=C1/[C@@H](C(C)C)N(Cc2ccc3c(c2)OCO3)C2=N[C@H](c3ccccc3)CC(=O)N21	4
COC(=O)[C@@]12CCCCC=C1N(CCc1ccc(Cl)cc1)C(=O)[C@H]2CC(=O)NCc1ccc(C)o1	0
O=C(O)CCn1[nH]c(=O)ccc1=O	27*	TTR inh HuH7=-9;TTR act confirm=1
CC(C)[C@H]1/C(=C/C2CC2)N2C(=O)C[C@H](c3ccccc3)N=C2N1C	4
COc1ccc([C@H]2C[C@H](O)[C@@H](n3cc(C4CC4)nn3)CN2C(=O)c2cccs2)cc1	1
Nc1ccccc1C(=O)N1O[C@@H]2C=C[C@H]1C2	0
Cc1cccc2c1CCC1CN(Cc3ccccc3)S(=O)(=O)N21 (centres undefined)	-1
C=CCN1C(=O)[C@H](CC(=O)NCc2cccs2)[C@@]2(C(=O)OCC)CCCC=C12	2
CCN(c1ccccc1)S(=O)(=O)c1ccc(C(=O)NCCc2ccc(S(N)(=O)=O)cc2)cc1	-1
CCN(CC)C(=O)C1=C(C)N(Cc2ccc(OC)cc2)C(=O)C(CC(=O)NCc2cccs2)C1 (centres undefined)	23*	TTR inh HuH7=-18;TTR act confirm=1
Nc1cc(C(=O)N2CCN(c3cccc(Cl)c3)CC2)ccc1N1CC2CC(C1)c1cccc(=O)n1C2 (centres undefined)	-2
COc1ccc(Cc2nc3ccc(C(=O)NCc4cc(C)no4)cc3o2)cc1OC	9.9*	TTR inh HuH7=1;TTR act confirm=0
O=C(CCS(=O)(=O)c1ccc(Br)cc1)N1CCN(Cc2ccccc2)CC1	-1
SMILES	TTR transcr act	others
COc1ccc(S(=O)(=O)NC(N)=NCCc2ccc(OC)c(OC)c2)cc1C	12*	TTR inh HuH7=-11;TTR act confirm=1
CC(C)Oc1cccc(-c2csc(N3CCC(C(N)=O)CC3)n2)c1	3
CC(C)(C)c1ccc2c(c1)OC(C(=O)N/N=C/c1ccc[nH]1)CO2 (centres undefined)	3
O=C(Nc1nc2ncccn2c1-c1ccc(C(F)(F)F)cc1)c1ccccc1	1
COCCNc1nc(NCCN2CCNC2=O)c2sc(-c3ccccc3)cc2n1	-2
O=C(OCc1cn(Cc2cccc(F)c2)nn1)N1CCOCC1	5
O=C(NC1CCCCCC1)c1cccc(S(=O)(=O)N2CCOCC2)c1	3
COc1ccc([C@H]2N[C@]3(CCCN(Cc4cccn4C)C3=O)[C@H]3C(=O)N(C)C(=O)[C@@H]23)cc1	0
O=C(COC(=O)c1ccc(CO)cc1)Nc1ccc2ccccc2c1	-1
COc1ccc(OCC(=O)NNC(=O)C(=O)Nc2cc(OC)ccc2OC)cc1	2
Cc1c(C(=O)N2CCc3ccccc3C2)oc2ccc(S(=O)(=O)N3CCCCCC3)cc12	1
COc1ccc(/C=C/C(=O)N/C(=C\c2ccco2)C(=O)NCCc2nc3ccccc3[nH]2)cc1	12*	TTR inh HuH7=4;TTR act confirm=-1
CN(Nc1cccc(Cl)c1)c1cccc(Cl)c1	11*	TTR inh HuH7=-20;TTR act confirm=0

Source: PubChem (The Scripps Research Institute Molecular Screening Center)
